From PMC4336329 (PLoS ONE, 2015)
About 14,000 (4.5%) of roughly 310,000 compounds showed an effect of 50% or more. The effect is printed as a negative number. The sample holds strong results, similar compounds and a random draw of the others, so the mix is not that of the screen.

Molecular target: human ether-à-go-go-related gene (hERG) potassium channel (human, UniProt Q12809)
Test: primary screen, population patch clamp on CHO cells stably expressing hERG; higher = less effect of the substance
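Also: peak tail current of the secondary pulse compared with the same well before compound.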

human ether-à-go-go-related gene (hERG) potassium channel, sequence (Q12809 whole entry, looked up): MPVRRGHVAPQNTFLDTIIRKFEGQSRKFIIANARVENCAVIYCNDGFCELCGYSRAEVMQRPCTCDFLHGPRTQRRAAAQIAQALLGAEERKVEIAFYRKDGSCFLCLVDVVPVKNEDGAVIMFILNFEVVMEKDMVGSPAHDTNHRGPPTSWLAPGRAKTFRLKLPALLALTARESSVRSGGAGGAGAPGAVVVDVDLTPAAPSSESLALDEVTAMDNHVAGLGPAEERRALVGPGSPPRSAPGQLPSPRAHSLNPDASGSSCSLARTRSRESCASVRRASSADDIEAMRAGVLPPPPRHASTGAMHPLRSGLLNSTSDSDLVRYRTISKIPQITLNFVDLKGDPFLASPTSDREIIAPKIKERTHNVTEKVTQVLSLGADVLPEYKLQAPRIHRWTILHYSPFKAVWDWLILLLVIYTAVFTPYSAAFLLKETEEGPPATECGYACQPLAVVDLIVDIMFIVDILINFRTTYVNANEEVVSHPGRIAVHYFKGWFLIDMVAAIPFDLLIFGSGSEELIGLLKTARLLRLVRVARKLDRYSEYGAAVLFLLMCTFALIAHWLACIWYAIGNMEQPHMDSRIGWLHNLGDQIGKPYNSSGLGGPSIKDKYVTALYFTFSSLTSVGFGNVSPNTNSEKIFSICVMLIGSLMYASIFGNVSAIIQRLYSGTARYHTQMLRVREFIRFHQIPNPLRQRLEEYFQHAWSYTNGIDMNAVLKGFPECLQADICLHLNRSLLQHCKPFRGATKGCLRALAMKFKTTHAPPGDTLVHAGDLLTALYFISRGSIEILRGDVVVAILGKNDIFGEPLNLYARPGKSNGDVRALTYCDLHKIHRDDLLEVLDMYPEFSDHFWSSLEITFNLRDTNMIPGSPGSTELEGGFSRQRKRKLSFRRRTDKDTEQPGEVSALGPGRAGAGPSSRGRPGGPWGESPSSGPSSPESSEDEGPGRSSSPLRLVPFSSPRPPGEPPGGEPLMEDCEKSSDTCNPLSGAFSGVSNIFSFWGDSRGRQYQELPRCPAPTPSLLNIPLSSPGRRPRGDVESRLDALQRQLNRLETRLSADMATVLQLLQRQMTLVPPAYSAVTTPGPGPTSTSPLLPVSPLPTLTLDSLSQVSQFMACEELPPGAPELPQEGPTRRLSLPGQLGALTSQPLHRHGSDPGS

| Structure (SMILES) | hERG current change (%, negative = inhibition) at 10uM |
| --- | --- |
| Cc1ccc(C)c(NC(=O)C2CCC(C)(C(=O)O)C2(C)C)c1 (centres unmarked) | -18.4% |
| O=c1[nH]c2cc3c(cc2cc1CN(CCCO)C(=S)NCc1ccco1)OCO3 | 12% |
| CN(C)CCCOc1ccc(C(C)(C)c2ccccc2)cc1.O=C(O)C(=O)O | -16.5% |
| O=C(NNC(=O)c1cccs1)c1ccc(Cl)c([N+](=O)[O-])c1 | -6.26% |
| O=C(NCCN1CCOCC1)c1ccc2c(c1)N(Cc1ccc(F)cc1)C(=O)CS2 | 0.414% |
| CC(C)CCNC(=O)CN(Cc1ccccc1)C(=O)CCC(=O)Nc1ccccn1 | -19.7% |
| Nc1nn(S(=O)(=O)c2ccccc2)cc1-c1ccc([N+](=O)[O-])cc1 | -9.96% |
| CN(CC1CCCN(CCc2ccc(Cl)cc2)C1)C(=O)C(=O)c1ccco1 (centres unmarked) | -74.5% |
| CCn1c(CNC(=O)c2ccccc2Br)nnc1SCC(=O)Nc1nncs1 | 3.2% |
| CN1CCN(c2ccc([N+](=O)[O-])c3cccnc23)CC1 | -41.5% |
| O=C(NNC(=O)C12CC3CC(CC(Cl)(C3)C1)C2)c1csc(N2CCOCC2)n1 | -1.63% |
| CSc1nc(C)cc(Oc2ccc(OCCOc3ccccc3)nn2)n1 | -23.2% |
| O=C(CN1CCCCCCC1)Nc1ccc(Cl)cc1Cl | 35.9% |
| COc1ccc(N=C2SC(C(=O)N3CCN(c4ccc([N+](=O)[O-])cc4)CC3)CC(=O)N2C)cc1 (centres unmarked) | -68.2% |
| COc1ccc(CCC(C)N2CCC(CO)(Cc3ccccc3)CC2)cc1 (centres unmarked) | -73.4% |
| COc1ccccc1NC(=O)N1CCN(c2ccc(F)cc2)CC1 | -18.7% |
| O=C(NC1CCCCCCC1)c1ccc(F)cc1 | 4.61% |
| CCCN(CCC)C(=O)CCSCCC(=O)N(CCC)CCC | 14.5% |
| CC(c1nc2ccccc2c(=O)[nH]1)N1CCCN(S(=O)(=O)c2ccc(F)cc2)CC1 (centres unmarked) | -59.1% |
| COc1ccc([C@H]2CC(=O)C=C(c3cccc(Cl)c3)C2)cc1 | -11.8% |
| COCCN(CC1CCCN(C2Cc3ccccc3C2)C1)C(=O)CCC(F)(F)F (centres unmarked) | -55.4% |

| Structure (SMILES) | hERG current change (%, negative = inhibition) at 10uM |
| --- | --- |
| O=C(NCc1nc2ccccc2[nH]1)C1=C[C@H](c2coc3ccccc3c2=O)C[C@H](OCCCCO)O1 | -50.7% |
| Cc1ccc(C(=O)c2cc3c(cc2[N+](=O)[O-])OCCO3)cc1 | -9.5% |
| COc1cccc(NC(=O)CN(C)C(=O)c2cc(C3CC3)nn2-c2ccccc2)c1 | -23.1% |
| Cc1ccc(S(=O)(=O)N2CCN(C(=O)CCC(=O)NCc3cccc(C(F)(F)F)c3)CC2)cc1 | -54.2% |
| CCOC(=O)c1c(S(=O)(=O)NCC(C)c2ccccc2)c(C)n(C)c1C (centres unmarked) | -17.8% |
| Cc1ccc(-n2c(C)nnc2SCC(=O)N2CCc3ccccc3C2)cc1 | -53.3% |
| CC(OC(=O)C1CCCCC1)C(=O)Nc1cccc([N+](=O)[O-])c1 (centres unmarked) | -4.48% |
| CCN(CC)CC(O)Cn1c2ccccc2c2ccccc21 (centres unmarked) | -16% |
| C(=N\N(c1ccccc1)c1ccccc1)/c1ccc2c(c1)OCO2 | 4.28% |
| CCOC(=O)CN1C(=O)/C(=C2\SC(=S)N(NC(=O)c3cccnc3)C2=O)c2ccccc21 | 11.5% |
| CS(=O)(=O)Oc1ccc2c(c1)O/C(=C\C=C\c1ccccc1)C2=O | 8.05% |
| CC(=O)c1cccc(NC(=O)Nc2ccc(C(=O)N3CCOCC3)cc2)c1 | -0.351% |
| O=C(CSc1nnc(Cc2ccccc2)o1)Nc1ccc2c(c1)OCO2 | 10.5% |
| CC1CN(CC(O)COc2ccc(C(C)C)cc2)CC(C)O1.Cl (centres unmarked) | -14.3% |
| COc1ccccc1N1CCN(C(=O)CCCCCn2c(=O)[nH]c3ccsc3c2=O)CC1 | -24.7% |
| O=C(COc1ccc([N+](=O)[O-])cc1)N1CCc2ccccc2C1 | -54.5% |
| COc1ccc2ccc(OCC(=O)N3c4ccccc4NC(=O)CC3C)cc2c1 (centres unmarked) | -21.2% |
| Cn1c(=O)c2c(nc(CN3CCN(Cc4ccccc4)CC3)n2Cc2cccc(Cl)c2)n(C)c1=O | -59.2% |
| CC(C)(C)c1ccc(OCCCNCc2ccccc2)cc1.O=C(O)C(=O)O | -19.5% |
| Cc1ccc(S(=O)(=O)NCC(=O)N(CC(=O)NCc2ccco2)Cc2ccccc2)cc1 | -10.2% |
| O=C(c1cc([N+](=O)[O-])ccc1N1CCOCC1)N1CCN(S(=O)(=O)c2cc(Cl)ccc2Cl)CC1 | -32.3% |

| Structure (SMILES) | hERG current change (%, negative = inhibition) at 10uM |
| --- | --- |
| Cl.Fc1ccccc1COc1ccc(Br)cc1CNCc1cccnc1 | -70.2% |
| CC(C)NS(=O)(=O)c1ccc(NC(=O)NC2CCCCC2)cc1 | 1.79% |
| O=C1Cc2cc(NS(=O)(=O)c3cc(F)ccc3F)cc3c2N1CCC3 | -2.87% |
| C=CCNc1oc(Cc2cccc3ccccc23)nc1C#N | -14.7% |
| Cn1c(=O)c2c(nc(CN3CCCCC3)n2CCCc2ccccc2)n(C)c1=O | -29.1% |
| CCC(C(=O)Nc1ccc2c(c1)OCCO2)c1ccccc1 (centres unmarked) | 13.4% |
| Cc1ccc(NC(=S)N(CCCN2CCCC2)Cc2cccn2Cc2ccc(Cl)cc2)cc1C | 4.72% |
| Cn1c(=NC(=O)COc2ccccc2)sc2ccccc21 | -8.07% |
| CCOc1nc(N2CCCCC2)nc(-n2cc(-c3ccccc3)nn2)n1 | 8.93% |
| CCOC(=O)c1cc(-c2ccccc2)n(CC(=O)Nc2ccc(OC)cc2)c1C | 6.19% |
| COc1ccc(CN2CCC(C(=O)c3ccc(Cl)cc3)CC2)cc1 | -78.7% |
| Cc1cccc2c1cnn2C(=O)CCC(=O)N1CCC(C)CC1 | -14.1% |
| COc1cc(S(=O)(=O)NCCCn2ccnc2)ccc1Cl | 7.94% |
| CCOc1cc2[nH]c(=O)n(CCCC(=O)NCc3ccco3)c(=O)c2cc1OCC | 5.83% |
| COc1ccc(OC)c(CNC(=O)Cn2nc(C)c3c(C)n(-c4ccc(C)cc4)nc3c2=O)c1 | 3.27% |
| COc1cc(CC(NC(C)=O)C(=O)NC2CCN(c3c(Cc4ccccc4)c(C)nc4ncnn34)CC2)cc(OC)c1 (centres unmarked) | 12% |
| COc1ccc(C2=Nn3c(nnc3-c3ccncc3)SC2)cc1 | -41.1% |
| COC(=O)CSc1nnc(CNc2ccc(F)cc2)o1 | 14.5% |
| CCOC(=O)C1CCN(C2CC(=O)N(c3cccc(Cl)c3)C2=O)CC1 (centres unmarked) | -12% |
| CCOC(=O)C1CCN(CC(=O)Nc2c(C(=O)OC)[nH]c3ccc(Cl)cc23)CC1 | -15% |
| CCC(C)C1(CC)C(=O)NC(=O)N=C1N (centres unmarked) | 36.1% |

| Structure (SMILES) | hERG current change (%, negative = inhibition) at 10uM |
| --- | --- |
| COc1ccc(N=C2SC(C(=O)N3CCN(c4ccccc4)CC3)CC(=O)N2C)cc1 (centres unmarked) | -13% |
| COc1cc([C@@H]2c3cc4c(cc3[C@@H](O)[C@H]3COC(=O)[C@H]23)OCO4)cc(OC)c1O[Si](C)(C)C(C)(C)C | 17.8% |
| COc1ccc(-c2nc3ccccc3c(C(=O)Nc3ccc(S(=O)(=O)Nc4cc(C)on4)cc3)c2C)cc1 | -7.09% |
| Cl.O=C(/C=C/c1ccccc1)N1CCN(CC(O)COc2ccccc2)CC1 (centres unmarked) | -69.7% |
| COc1ccc(-n2cc(CN(C)C3CCOCC3)c(-c3cccc(F)c3)n2)cc1 | -29.1% |
| COc1cccc(C(=O)C2CCCN(Cc3ccc4nsnc4c3)C2)c1 (centres unmarked) | -26% |
| CC(C)COP(=O)(c1ccc(N(C)C)cc1)C(O)c1ccc(Br)cc1 (centres unmarked) | 8.63% |
| CC1CCCCC1NC(=O)Cn1c(=O)oc2cc(S(=O)(=O)N3CCCC3)ccc21 (centres unmarked) | 18.8% |
| NS(=O)(=O)c1ccc(NN=C2CCN(Cc3ccccc3)CC2)c([N+](=O)[O-])c1 | -17.6% |
| COc1ccc(N2C(=O)C3CCCN3C2c2ccccc2)cc1Cl (centres unmarked) | 7.28% |
| COc1cccc(CN2CC(C(=O)NCCCc3ccc(C)cc3)CCC2=O)c1 (centres unmarked) | -28.4% |
| O=c1cccc2n1CC1CC2CN(c2ncnc3c2cnn3-c2ccc(Cl)cc2)C1 (centres unmarked) | -62.1% |
| CC(=O)N1CCCc2cc(S(=O)(=O)N3CCCC(C(=O)N4CCN(c5ccccc5)CC4)C3)ccc21 (centres unmarked) | -21.3% |
| CCOc1ccc(C2Nc3ccccc3NC3=C2C(=O)CC(C)(C)C3)cc1OC (centres unmarked) | 15.6% |
| COc1cccc(NC(=O)CN(C)C(=O)CSCc2nc3scc(-c4cccs4)c3c(=O)[nH]2)c1 | -16.2% |
| O=C(NC1CC(=O)N(c2cccc(F)c2)C1)N1CCN(C(=O)c2ccco2)CC1 (centres unmarked) | -26.1% |
| CC/C(=C/c1sc2ccccc2[n+]1CC)SC.COS(=O)(=O)[O-] | 0.104% |
| S=C(Nc1ccccc1)Nc1ccc(OCc2ccccc2)cc1 | -0.702% |
| Cc1ccc(C(C(=O)NC2CCCCC2)N(C(=O)c2csnn2)C2CCCC2)o1 (centres unmarked) | -7.71% |
| Cl.O=C(Nc1cccc(Cl)c1)NC1CCN(C2CCCCC2)C1 (centres unmarked) | -56.6% |
